Rows were chosen to be rich in hits. Some 2.9% of all compounds tested hit in one or more screens of this group.
MEKK2 mut-MEK5 = signal of MEK5 binding to mutant human MEKK2 PB1 domain | percent response, % at 10 µM | hit rate 0.35% among 290,000 | bead flow cytometry, Alexa488-MEK5 binding to MEKK2 mutant | AID 1530; in the data active = percent response above about 24%, passing the limit was not always enough
GRK2 aptamer HTS = blocks RNA aptamer binding to human GRK2; AID 488847; hit rate 0.59% among 330,000; inhibition of aptamer binding, % at 10 µM; bead flow cytometry, FAM-aptamer displacement from GRK2;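 active = inhibition of aptamer binding above 40%, roughly 3 SD of noise, on plates passing a quality check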;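 also: median bead fluorescence of bound FAM aptamer so fluorescent compounds give negative values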
Beta2AR agonist = agonists of human beta-2 adrenergic receptor inducing internalization | Am2.2-beta2AR cells, FAP receptor internalization, flow cytometry | response, % (no concentration beside the values) | P07550 | hit rate 0.43% among 340,000;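 active = response above a set limit, near 3 SD of response in nonfluorescent compounds, cut at about 42% in these data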
MEKK2 WT-MEK5 = raises or lowers MEK5 binding to wildtype human MEKK2 PB1 domain. bead flow cytometry, Alexa488-MEK5 binding to MEKK2 WT; actives lie on both sides. hit rate 1.1% among 290,000. binding response (% of control), % at 10 µM; in the data active = binding response below about 67% or above about 130%
MEKK3 PB1 HTS = MEKK3-MEK5 PB1 interaction, increase or decrease. binding response (% of control), % at 10 µM. bead-based flow cytometry, Alexa488-MEK5 binding to MEKK3; actives lie on both sides; 0 = blocked by unlabeled MEK5, 100 = vehicle. hit rate 1.4% among 290,000. Q99759;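 active = binding response more than 3 SD above or below the average of its plate-row segment, actives on both sides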;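 also: Alexa488 bead fluorescence after subtracting the streptavidin-only scavenger bead signal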
Target sequence (Q99759 whole entry, looked up): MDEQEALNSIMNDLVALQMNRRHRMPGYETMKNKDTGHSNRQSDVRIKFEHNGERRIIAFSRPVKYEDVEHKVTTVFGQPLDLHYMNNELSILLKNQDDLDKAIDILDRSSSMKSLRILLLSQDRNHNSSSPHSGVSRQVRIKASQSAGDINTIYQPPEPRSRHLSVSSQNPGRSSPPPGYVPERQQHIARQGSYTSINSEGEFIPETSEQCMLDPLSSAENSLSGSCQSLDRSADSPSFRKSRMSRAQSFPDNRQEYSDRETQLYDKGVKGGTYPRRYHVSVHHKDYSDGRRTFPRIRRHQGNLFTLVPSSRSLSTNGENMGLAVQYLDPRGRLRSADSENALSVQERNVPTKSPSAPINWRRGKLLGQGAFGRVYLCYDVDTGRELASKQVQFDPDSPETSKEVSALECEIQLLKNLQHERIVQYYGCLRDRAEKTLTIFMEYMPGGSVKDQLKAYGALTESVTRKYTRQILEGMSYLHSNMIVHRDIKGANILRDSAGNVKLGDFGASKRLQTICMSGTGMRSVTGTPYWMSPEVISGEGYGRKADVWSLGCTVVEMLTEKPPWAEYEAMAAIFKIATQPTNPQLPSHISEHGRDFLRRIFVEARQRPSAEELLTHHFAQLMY
MEKK2wt confirm = raises or lowers MEK5 binding to wildtype human MEKK2, retest. shares compounds with MEKK3 PB1 HTS. bead flow cytometry, Alexa488-MEK5 binding to MEKK2 WT; actives lie on both sides. binding response (% of control), % at 10 µM. hit rate 2.4% among 5,900. AID 1892; in the data active = binding response below about 16% or above about 210%; inactive = in between
MEKK2mut confirm = signal of MEK5 binding to mutant human MEKK2, retest; shares compounds with MEKK3 PB1 HTS; bead flow cytometry, Alexa488-MEK5 binding to MEKK2 mutant; percent response, % at 10 µM; hit rate 2% among 5,900; AID 1893; in the data active = percent response mostly above about 71%, no sharp cut-off; inactive = mostly below about 38%;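 also: higher means compound restores mutant binding toward wildtype level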
MEKK3 confirm = confirmation of inhibitors of MEK5 binding to human MEKK3; binding response (% of control), % at 10 µM; hit rate 1.8% among 5,900; bead flow cytometry, Alexa488-MEK5 binding to MEKK3; stronger effect = lower value; shares compounds with MEKK3 PB1 HTS; AID 1894;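 active = binding response below 72% of control, or above a set upper limit, though filed actives all read lower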
Large screens that a line does not name were inactive (follow-up assays come after a bar, where shown); [ ] = dose if it differs, or a comment.

Cc1ccc(-c2nc(C#N)c(NCc3cccc4c3OCO4)o2)cc1	MEKK3 PB1 HTS 70.0[inhibitor] | MEKK2wt confirm inactive | MEKK2mut confirm inactive | MEKK3 confirm inactive
O=c1cc(-c2ccc3c(c2)OCCO3)oc2ccc(Cl)cc12	MEKK3 PB1 HTS 137.0 | MEKK2wt confirm inactive | MEKK2mut confirm inactive | MEKK3 confirm inactive
Cc1n[nH]c(=S)n1-c1cccc(Cl)c1	MEKK3 PB1 HTS 74[inhibitor] | MEKK2wt confirm inactive | MEKK2mut confirm inactive | MEKK3 confirm inactive
CS/C(=N\S(=O)(=O)c1cccs1)Nc1ccc(Cl)cc1	none
O=C(NCCc1ccccn1)c1c(-c2ccccc2)sc2ccccc12	none (no result: MEKK2 mut-MEK5, MEKK2 WT-MEK5, MEKK3 PB1 HTS)
COc1cccc(/C=N/NC(=O)CCCc2ccc(OC)c(C)c2)c1	MEKK3 PB1 HTS 156 | MEKK2wt confirm inactive | MEKK2mut confirm inactive | MEKK3 confirm inactive
Cc1ccc(C(=O)C[n+]2cccc3ccccc32)cc1	MEKK3 PB1 HTS 80.0[inhibitor] | MEKK2wt confirm inactive | MEKK2mut confirm inactive | MEKK3 confirm inactive
COc1ccc(N(C(=O)CNC(=O)c2ccco2)C(C(=O)NC2CCCC2)c2ccncc2)cc1 (configuration not stated)	none
CCCCn1c(-c2cccs2)nc2oc3ccccc3c(=O)c2c1=O	MEKK3 PB1 HTS 129.0 | MEKK2wt confirm inactive | MEKK2mut confirm inactive | MEKK3 confirm inactive
CCOCC(=O)Nc1nc2ccc(OC)cc2s1	MEKK3 PB1 HTS 81.0[inhibitor] | MEKK2wt confirm inactive | MEKK2mut confirm inactive | MEKK3 confirm inactive
COc1ccc(C(CNC(=O)c2ccc(C)c(S(=O)(=O)Nc3ccccc3OC)c2)N2CCCC2)cc1 (configuration not stated)	MEKK2 mut-MEK5 29.0, MEKK2 WT-MEK5 154.0 | MEKK2wt confirm inactive | MEKK2mut confirm inactive | MEKK3 confirm inactive
COc1ccc(/C=C/C(=O)OCC(=O)Nc2cccc(C(C)=O)c2)cc1	MEKK3 PB1 HTS 149 | MEKK2wt confirm inactive | MEKK2mut confirm inactive | MEKK3 confirm inactive
Cc1nnc2sc(SCc3ccc(Br)cc3)nn2c1=O	none
O=c1oc2ccccc2nc1/C=C(O)/C=C\c1ccccc1	MEKK2 WT-MEK5 61[inhibitor], MEKK3 PB1 HTS 82[inhibitor] | MEKK2wt confirm inactive | MEKK2mut confirm inactive | MEKK3 confirm inactive
CN(CCO)S(=O)(=O)c1ccc2c(c1)C(=NN)c1cc(S(=O)(=O)N(C)CCO)ccc1-2	none
COc1ccc(CCN2CCCC(CN(C)Cc3cc(Cl)c(O)c(OC)c3)C2)cc1 (configuration not stated)	MEKK2 mut-MEK5 25, MEKK2 WT-MEK5 135 | MEKK2wt confirm inactive | MEKK2mut confirm inactive | MEKK3 confirm inactive
O=C(Nc1ccc(N2CCN(C(=O)c3ccccc3)CC2)c(Cl)c1)c1ccc(Br)o1	none
Cc1cccc(C)c1OCCOCCN1CCN(C)CC1	MEKK2 WT-MEK5 145.0 | MEKK2wt confirm inactive | MEKK2mut confirm inactive | MEKK3 confirm inactive
Cc1ccccc1N(C(=O)c1snc(C(N)=O)c1N)C(C(=O)NC1CCCC1)c1ccco1 (configuration not stated)	none (no result: GRK2 aptamer HTS)
COc1cc(C(C(=O)NC(C)(C)C)N(Cc2ccc3c(c2)OCO3)C(=O)c2cnccn2)cc(OC)c1OC (configuration not stated)	MEKK3 PB1 HTS 40.0[inhibitor] | MEKK2wt confirm inactive | MEKK2mut confirm inactive | MEKK3 confirm inactive
CC(C)n1cc(CN2CCN(C)C(CCO)C2)c2ccccc21 (configuration not stated)	MEKK2 mut-MEK5 24.0 | MEKK2wt confirm inactive | MEKK2mut confirm inactive | MEKK3 confirm inactive
CCOC(=O)c1ccc(Oc2coc3cc(O)ccc3c2=O)cc1	none
CCN1CCN(c2cc(C)c3cc(NC(=S)N4CCN(c5ccccc5F)CC4)ccc3n2)CC1	MEKK2 WT-MEK5 148 | MEKK2wt confirm inactive | MEKK2mut confirm inactive | MEKK3 confirm inactive

High-throughput results as filed in PubChem BioAssay.
